# Measured values reported in PubChem BioAssay AID602310 (National Center for Advancing Translational Sciences (NCATS), 2012).
# In all, about 410,000 compounds went through this assay and about 310 (0.076%) were called active. Another 2% or so got no clear call; they are omitted. The list comes from a sample in which actives are over-represented; it also holds similar structures and randomly drawn compounds. Values without a mark were called inactive. Calls come from the whole dose curve; as a rule, active = well fitted curve in the direction sought with a large enough effect; inconclusive = small, poorly fitted or top-dose-only effect; inactive = flat fitted curve, though single readings scatter.
# Target: DNA dC->dU-editing enzyme APOBEC-3G (Homo sapiens) (UniProt Q9HC16)
# Assay: qHTS for Inhibitors of Vif-A3G Interactions: qHTS; note: nearly all actives have a fitted effect of over 60% in size;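 for activity, negative = active: hits raise eYFP signal because A3G escapes Vif-driven loss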
# Conditions: HeLa A3G-eYFP + Vif (tagged APOBEC3G with the HIV-1 protein that degrades it), YFP fluorescence, overnight; series mostly up to 46.1 µM; activity, negative = active: at the top concentration
# Description: The recent discovery and characterization of host restriction factors, which provide a potent defense to invading retroviruses, has provided new targets for antiviral drug development. APOBEC3G (A3G) and APOBEC3F (A3F) are potent cytidine deaminases that block HIV-1 replication; HIV-1 expresses the Vif protein, which counteracts A3G and A3F by binding to them and inducing their proteasomal degradation. The Vif-A3G and Vif-A3F interactions provide two potential targets for development of small molecules which can interfere with the ability of Vif to degrade A3G or A3F. […] To identify inhibitors that can interfere with Vif mediated degradation of A3G and A3F, we have developed Hela cell lines that stably express A3G or A3F tagged with eYFP at the C-terminal end (A3G-eYFP or A3F-eYFP, respectively) and Vif. In the absence of an inhibitor, Vif induces degradation of A3G-eYFP and A3F-eYFP, and the cells are not fluorescent. In the presence of an inhibitor, it is expected that Vif will be unable to degrade A3G-eYFP and/or A3F-eYFP, resulting in an increase in yellow fluorescence. In this assays Vif A3G was screened against the Molecular Library Small Molecule Repository (MLSMR). NIH Chemical Genomics Center [NCGC] NIH Molecular Libraries Probe Centers Network [MLPCN] MLPCN Grant: MH093245 Assay Submitter (PI): Vinay Pathak, National Cancer Institute
# 5 uL of 700 cells/well of A3G-YFP cells are dispensed into black, clear bottom plates. The plates are incubated overnight at 37 deg C. 23 nL of compounds are added by pintool. The plates are incubated overnight at 37 deg C and then read on the TTP Acumen (Ex 488/ Em 500-530).
# % is set by controls: 0 for no effect and ±100 for the full control effect; potency is the fitted concentration of half-maximal effect.
# DNA dC->dU-editing enzyme APOBEC-3G (Homo sapiens), sequence (Q9HC16 whole entry, looked up): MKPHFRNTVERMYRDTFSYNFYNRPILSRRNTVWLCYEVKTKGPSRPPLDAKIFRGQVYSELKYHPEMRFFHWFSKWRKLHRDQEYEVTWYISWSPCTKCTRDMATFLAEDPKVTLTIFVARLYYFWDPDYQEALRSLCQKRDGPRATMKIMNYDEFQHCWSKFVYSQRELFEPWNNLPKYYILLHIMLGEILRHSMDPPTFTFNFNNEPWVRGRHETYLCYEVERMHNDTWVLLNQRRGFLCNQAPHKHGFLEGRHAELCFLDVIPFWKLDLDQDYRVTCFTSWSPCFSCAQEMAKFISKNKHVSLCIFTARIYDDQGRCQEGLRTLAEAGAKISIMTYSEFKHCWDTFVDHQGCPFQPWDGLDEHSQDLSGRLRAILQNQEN
Compound,"activity, negative = active",Potency
Brc1cccc(-c2nnn3c2nc(NC2CCCCC2)c2ccccc23)c1,5.7%,
COc1ccc(CNC(=O)Cn2nnc(-c3ccc(S(C)(=O)=O)cc3)n2)cc1,2.9%,
O=C(Nc1ccc(Cl)cc1)c1cnn2c1NC(=C1CC1)C=C2C(F)F,-0.955%,
Cc1ccc(Cl)cc1N1CCN(C(=O)c2cn(C)c3ccc(S(=O)(=O)N(C)C4CCCCC4)cc3c2=O)CC1,0.271%,
CCn1c(CNc2ccc(OC)cc2)nnc1SCC(=O)c1ccc(OC)cc1,0.533%,
COc1cccc(NC(=O)Cn2c(=O)cc(C)c3c(C)nn(-c4cccc(F)c4)c32)c1,0.977%,
Cc1ncc(CO)c(/C=N/NC(=O)c2cccc(S(=O)(=O)N3CCCC3)c2)c1O,-0.256%,
CCOC(=O)c1ccc(NC(=O)C2CC(=O)NC(=Nc3ccc(C)c(C)c3)S2)cc1 (stereo unspecified),1.17%,
CCc1ccc(S(=O)(=O)n2ccnc2)cc1,0.941%,
S=c1[nH]c(=S)c2n[nH]nc2[nH]1,4.48%,
Nc1nc(N)c(N=O)c(N)n1,-0.374%,
COC(=O)c1ccccc1NC(=O)c1cnn(-c2ccc(F)cc2)c1-n1cccc1,-4.09%,
Cc1ccc(C(=O)COC(=O)C(Cc2c[nH]c3ccccc23)NC(=O)c2ccc(Br)cc2)cc1 (stereo unspecified),2.11%,
O=C(C[n+]1ccncc1)c1ccc2c(c1)CCCC2,-7.56%,
CCc1ccc(C(=O)CC2(O)C(=O)N(CCc3ccccc3)c3ccc(Br)cc32)cc1 (stereo unspecified),-13.6%,
CN(C)c1ccc(/C=C/c2c3ccccc3nc3ccccc23)cc1,-16.4%,
CCOc1ccccc1NC(=O)Cn1c(=O)n(-c2cccc(C)c2)c(=O)c2c1c1cc(OC)ccc1n2C,0.805%,
COc1cc2c(=O)c(S(=O)(=O)c3ccc(C(C)C)cc3)cn(Cc3ccccc3C)c2cc1OC,-1.18%,
Cc1nn(CC(=O)N2CCN(c3cccc(C(F)(F)F)c3)CC2)c(=O)c2cc3sccc3n12,1.37%,

Compound,"activity, negative = active",Potency
CN(C)c1ccc(/C=c2\[nH]c(=O)/c(=C/c3ccc(N(C)C)cc3)[nH]c2=O)cc1,-0.485%,
CCOC(=O)N1CCc2c(sc(NCc3cccc(F)c3)c2C(=O)Nc2ccccc2OCC)C1,-3.66%,
COc1cc(OC)c(NC(=O)c2c3c(nn2C)-c2ccccc2SC3)cc1Cl,3.23%,
COc1ccc(/C=C/c2ccccn2)cc1OC,0.196%,
O=C(O)c1c(Br)c(Br)c(Br)c(Br)c1C1c2ccc(O)cc2Oc2cc(O)ccc21,3.84%,
O=C(COC(=O)c1ccccc1OCCOc1ccccc1)Nc1cccc(Br)c1,0.386%,
CSc1n[nH]c(-c2ccco2)n1,-3.31%,
C[n+]1ccc(/C=C/c2c[nH]c3ccccc23)cc1,,11.2 µM (active)
O=[N+]([O-])c1ccc(/C=C/c2ccc3cccnc3c2)cc1,-2.68%,
Cc1ccccc1NC(=O)COc1cccc2c1CCNC2=O,-0.461%,
O=C(O)C1=C/C(=C/C=[N+]2c3cc(O)c(O[C@H]4OC(CO)[C@@H](O)[C@@H](O)[C@@H]4O)cc3C[C@@H]2C(=O)[O-])C[C@H](C(=O)O)N1 (stereo partly specified),1.5%,
Cc1ccc2onc(CC(=O)N3CCN(c4ccc(Cl)cc4)CC3)c2c1,0.252%,
Cc1oc2c(c1C(=O)Nc1ccc(F)c(F)c1)C1=NCCN1C=N2,2.52%,
COc1ccc(CCN2C(=O)N(c3cccc(OC)c3)C(=O)C2CC(=O)Nc2ccccc2)cc1 (stereo unspecified),3.95%,
CCCCS(=O)(=O)c1oc(-c2cccs2)nc1S(=O)(=O)c1ccccc1,-18.8%,
CCOc1ccccc1C(=O)NCc1ccc2c(c1)CCN2C(=O)c1ccc(F)cc1,0.357%,
CCOc1cccc2c1N[C@@H](c1ccc(C(=O)O)cc1)[C@H]1CC=C[C@@H]21,1.39%,
CCCCn1c(CNC(=O)C23CC4CC(CC(C4)C2)C3)nnc1SCC(=O)Nc1ccc(C)cc1,-0.393%,
CCc1cc2c(cc3c(=O)n(CC(=O)N4CCN(c5cc(Cl)ccc5C)CC4)nc(CC)n32)s1,0.482%,

Compound,"activity, negative = active",Potency
CCCCC(CCCC)c1ccc(C=Nc2ccc(/C=C/c3ccnc4ccccc34)cc2)cc1,-7.47%,
CCCN(CCC)c1nc2c(C)cccn2c(=O)c1/C=C1/SC(=S)N(Cc2ccco2)C1=O,,3.16 µM (active)
CCOc1ccc(C(=O)/C=C/c2cn(CC(O)CN3CCCCCC3)c3ccccc23)cc1 (stereo unspecified),-4.47%,
CC(C)(C)n1ncc2c(=O)n(Cc3ccc(C(=O)c4ccccc4)cc3)cnc21,-0.656%,
ClC/C=C/C[n+]1ccccc1Cl,3.06%,
N#Cc1ccc[n+](CC(=O)c2ccc(F)cc2)c1,-2.66%,
CCCCNC(=O)Cn1c(SCc2cccc(Cl)c2)nc2ccncc21,0.68%,
O=C1CN(C(=O)Nc2ccccc2C(F)(F)F)C(c2ccccc2)c2c(sc3c2CCCC3)N1 (stereo unspecified),-1.24%,
CCOc1ccc(N(CC)S(=O)(=O)N2CCCC(C(=O)NCc3ccc(Cl)cc3)C2)cc1 (stereo unspecified),3.88%,
O=C(CSc1ncc(S(=O)(=O)c2ccc(Br)cc2)c(=O)[nH]1)Nc1ccc2c(c1)OCCO2,-0.105%,
Cc1ccc(Cl)cc1N1CCN(S(=O)(=O)c2cc3[nH]c(=O)c(=O)[nH]c3cc2C)CC1,0.0103%,
N#CC1=C(N)Oc2c(sc3ccccc23)C1c1ccco1 (stereo unspecified),,11.2 µM (active)
Cc1ccc(C=O)cc1Cl,0.329%,
COc1ccc2[nH]c3c(c2c1)CCN(C(=O)CCC1CCCC1)C3c1ccc(F)cc1 (stereo unspecified),-9.23%,
CN(C)c1cccc2ccccc12,3.02%,
COc1cccc(C(=O)NC(=O)Nc2ccc(-c3cc(C(F)(F)F)nn3-c3ccccc3)cc2)c1,3.03%,
CCCCN1C(=O)c2[nH]nc(-c3ccccc3O)c2C1c1cccc(OCc2ccccc2)c1 (stereo unspecified),-29.4%,
Brc1cccc[n+]1Cc1cccc(C[n+]2ccccc2Br)c1,-5.54%,
